A selection: hits, their analogues and other compounds. The true share with any hit is near 5.6%.
RORgamma inh: qHTS for inhibitors of ROR gamma transcriptional activity. Nuclear receptor ROR-gamma (Mus musculus), P51450. Drosophila S2 Gal4-RORgamma UAS-luciferase reporter, 20 h. Potency, µM (highest dose often 53.6 µM), without a hit: at the highest dose activity change, negative = inhibition, hits mostly inhibitors. 310,000 compounds, 5.4% hits. AID 2551, 2010; also: potency is read from the fitted curve at half-maximal effect; nearly all actives have a fitted effect of over 60% in size
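Drosophila S2 cells stably expressing Gal4-DBD/mouse RORγ fusion under metallothionein promoter plus UAS-luciferase; compound 1 h, then 700 uM CuSO4 induction for 20 h at ambient temperature; inhibition read as reduced luminescence.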
PKM2 act: qHTS Assay for Activators of Human Muscle isoform 2 Pyruvate Kinase. purified PKM2, Kinase-Glo ATP luminescence, activation; response scale: 0% is enzyme alone, no compound. Potency, µM (doses to about 57.5 µM), for inactives: at the highest dose activation, hits mostly activators. 260,000 compounds, 0.34% hits. AID 1631, 2009; also: potency is read from the fitted curve at half-maximal effect; nearly all actives have a fitted effect of over 55% in size
Target sequence (P14618 whole entry, looked up, canonical isoform): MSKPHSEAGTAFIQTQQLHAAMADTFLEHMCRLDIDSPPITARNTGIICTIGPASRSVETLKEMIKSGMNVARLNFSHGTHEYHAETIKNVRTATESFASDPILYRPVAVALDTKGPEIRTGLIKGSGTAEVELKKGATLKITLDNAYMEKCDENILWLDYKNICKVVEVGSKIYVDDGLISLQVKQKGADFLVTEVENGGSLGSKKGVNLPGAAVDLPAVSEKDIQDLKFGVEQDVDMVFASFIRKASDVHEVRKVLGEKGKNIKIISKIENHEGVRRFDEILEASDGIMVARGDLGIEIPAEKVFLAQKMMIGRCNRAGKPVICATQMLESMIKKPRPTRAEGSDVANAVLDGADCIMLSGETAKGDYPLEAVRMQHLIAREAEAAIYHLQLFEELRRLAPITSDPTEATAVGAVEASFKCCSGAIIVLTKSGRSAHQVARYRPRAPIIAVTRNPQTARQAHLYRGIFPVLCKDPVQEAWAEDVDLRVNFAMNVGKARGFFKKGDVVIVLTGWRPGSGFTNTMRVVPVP
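Kinase-Glo luminescence reports ATP generated from ADP (0.1 mM) and PEP (0.5 mM) by purified hPK-M2 after 1 h at room temperature, pH 7.2 imidazole buffer; intermediate enzyme activity allows detecting inhibitors and activators.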
Six1-Eya2 inh: qHTS Assay for Inhibitors of the Six1/Eya2 Interaction; Homeobox protein SIX1 (Homo sapiens) + Protein phosphatase EYA2 (Homo sapiens), …; activity change, % (concentration not given with the values); AID 651725, 2012; 360,000 compounds, 0.56% hits; AlphaScreen GST-Six1/His-Eya2 binding, biochemical; active compounds read low; in the data active = activity change below about -65%; inconclusive = mostly about -30% to -63%
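Homogeneous AlphaScreen proximity assay pairing GST-Six1 with His-tagged Eya2 (added as 5X mix: 250 nM and 500 nM) in 50 mM Tris pH 8.0, 300 mM NaCl, 1 mM TCEP. Glutathione donor and nickel acceptor beads; 1 h, 37 °C, dark.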
CtBP-E1A inh: qHTS Assay for Inhibitors of the CtBP/E1A Interaction | AlphaScreen GST-E1A/His-CtBP binding, 1536-well; active compounds read low | activity change, % (concentration not given with the values) | AID 651724, 2012 | 340,000 compounds, 0.49% hits; in the data active = activity change below about -65%; inconclusive = mostly about -30% to -63%
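AlphaScreen with 125 nM GST-E1A and 125 nM His-CtBP (5X stocks) in Tris pH 8.0, 300 mM NaCl, BSA, Tween 20, TCEP. Compounds preincubated 2 h at 37 deg C, then glutathione donor/nickel acceptor beads added for 1 h at 37 deg C in dark.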
VP16 counter: VP16 counterscreen qHTS for inhibitors of ROR gamma transcriptional activity | Drosophila S2 Gal4-VP16 UAS-luciferase, luminescence, 20 h | Potency, µM (highest dose often 53.6 µM), without a hit: at the highest dose activity, negative = inhibition, actives largely listed as inhibitors | 310,000 compounds, 3.5% hits | AID 2546, 2010;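 also: Gal4-VP16 expression switched on by copper sulfate through the metallothionein promoter; potency is read from the fitted curve at half-maximal effect; nearly all actives have a fitted effect of over 50% in size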
An asterisk follows results filed as active; ? = inconclusive; . = no result shown; [ ] = remark or other dose. Unless noted, calls follow the shape of the dose curve; as a rule, active = well fitted curve in the direction sought with a large enough effect; inconclusive = small, poorly fitted or top-dose-only effect, or another doubt; inactive = no such curve, though single readings can be large; an effect the other way counts as inactive or inconclusive. % is scaled to controls: 0 for no effect and ±100 for the full control effect.

SMILES	RORgamma inh	PKM2 act	Six1-Eya2 inh	CtBP-E1A inh	VP16 counter
COc1ccc(C(=O)NC(=S)NCc2cccnc2)cc1Br	?	3%	0	.	?
CCOC(=O)C1=C(c2cccc(F)c2)NC(=S)NC1C (stereo unspecified)	14µM*	4%	-1	3	?
CC(C)(C)c1ccc(OC(=O)Nc2ccc(O)c(C(=O)O)c2)cc1	?	-1%	-7	.	1.3µM*
Cn1nc(-c2ccc(OCC(=O)Nc3cccnc3)cc2)c2ccccc2c1=O	1.8µM*	0%	-1	-1	16µM*
Cc1cc(C)nc(Nc2n[nH]c(-c3ccc(N)cc3)n2)n1	0%	1%	0	-1	?
Cc1nc2nc(-c3ccccc3)cn2nc1C	10µM*	-48%	-2	-5	?
O=C(CSc1ccccc1)NC1=NCCS1	-8%	3%	2	6	4%
CC(=O)OCC(=O)[C@@]1(O)CCC2C3CCC4=CC(=O)C=CC4(C)C3C(O)C[C@]21C (stereo partly specified)	1%	.	.	.	0%
Cc1ccc(C(=O)NC(=S)Nc2ccccc2C(F)(F)F)cc1C	2.5µM*	3%	-15	-7	13µM*
CC(NC(=O)CCCc1ccccc1)c1ccncc1 (stereo unspecified)	-7%[1.91 µM]	1%	-3	-4	11%
CCc1ccc(N2C(=O)C(Cl)=C(N3CCOCC3)C2=O)cc1	30%	16%	-2	4	13µM*
COC(=O)C(Cc1ccc(O)cc1)NC(=O)C(C)NC(=O)c1ccc(C(C)(C)C)cc1 (stereo unspecified)	11%	-3%	12	6	-4%
CCC(C(=O)C(C)C(O)C(C)CCc1ccc(C)c(O)c1C(=O)O)C1OC(CC)(C2CC[C@@](O)(CC)C(C)O2)CC1C (stereo partly specified)	?	.	.	.	10µM*
O=C(NNS(=O)(=O)c1ccc(Cl)cc1)NC1CCCCC1	10%	0%	-5	0	2%
CCCCN(CC)S(=O)(=O)c1ccc(C(=O)Nc2nnc(-c3cccs3)o2)cc1	0.028µM*	-5%	-9	-5	0.13µM*
Cc1ccccc1C(=O)NNC(=O)/C=C\C(=O)O	3.5µM*	11%	-12	0	?
CC(C)(C)c1nnc(NS(=O)(=O)c2ccc(F)cc2)s1	.	.	-2	3	.
CN(C)c1ccc2c(c1)C(=NO)c1ccccc1-2	.	.	-66*	1	.
CC(=O)Nc1nn(C)c2nc(C)cc(C)c12	-1%	-3%	2	-3	2%
O=C(N/N=C/C(Cl)=C/c1ccccc1)c1ccccc1F	39%	1%	2	?	-15%
COc1ccc(-c2csc(N3N=C(C)C(C)C3=O)n2)cc1 (stereo unspecified)	8.9µM*	3%	-1	-17	?
COc1cc(NC(C)=O)c2ncccc2c1[N+](=O)[O-]	4µM*	-23%	0	0	?
O=C(OCC(=O)N1CCN(c2ccccc2)CC1)c1ccc[n+]([O-])c1	2%	-19%	-6	3	?
CN1CCN(C(=O)c2ccc3c(c2)N(Cc2ccc(F)cc2)C(=O)c2ccccc2S3=O)CC1 (stereo unspecified)	-2%	15%	8	-2	8%
COC(=O)c1ccc(=O)c2nc3/c(=C/O)c(O)cc(=O)c3[nH]c12	11%	-4%	-89*	-94*	-11%
SMILES	RORgamma inh	PKM2 act	Six1-Eya2 inh	CtBP-E1A inh	VP16 counter
COc1ccc(C(=O)On2c(-c3ccc(Br)cc3)nc3ccccc3c2=O)cc1	7.1µM*	-8%	1	0	5µM*
CCc1ccc(C(C)NC(=S)NC2CCCCC2)cc1 (stereo unspecified)	2.2µM*	-9%	-15	-10	3.2µM*
c1ccc(-c2ccc(-c3cnc4n3CCCCC4)cc2)cc1	6.3µM*	-3%	-18	-15	11µM*
Cc1cc(C)cc(NC(=O)Nc2ccccc2N2CCCCC2)c1	20%	0%	2	4	-8%
Cc1nn(CCO)c(N)c1C1(O)C(=O)Nc2c(Cl)cc(Cl)cc21 (stereo unspecified)	?	.	3	6	-3%
Cc1cc(NS(=O)(=O)c2ccc(NC(=O)CSc3nc4ncccc4[nH]3)cc2)nc(C)n1	9%	0%	-7	-20	6%
COc1cc(NC(=O)c2ccccc2F)ccc1NC(=O)c1cc2ccccc2o1	?	2%[11.5 µM]	5	0	13µM*
CCc1ccc(OCC(=O)O/N=C(\N)c2ccccn2)cc1	-1%	-5%	1	.	-3%
COc1ccc(C(=O)N/N=C/c2c(C)[nH]c(=O)[nH]c2=O)cc1	-16%	2%	?	-86*	-4%
O=C(Nc1nnc(-c2cccnc2)o1)c1cccc([N+](=O)[O-])c1	0.79µM*	-1%	.	.	1.1µM*
Cc1ccc(CSc2sc(C(=O)c3ccccc3)c(N)c2C#N)cc1	6%	6%	9	28	9%
COc1ccc(CNC(=O)/C(C)=C\C(=O)O)cc1	5.6µM*	-12%	-1	4	10µM*
CCCCN(C)S(=O)(=O)c1ccc(C(=O)Nc2nnc(CSC)o2)cc1	0.79µM*	0%	-11	-10	1.1µM*
Cc1ccc(C2=NC3(CCCCCC3)NC2=S)cc1	1.4µM*	-9%	2	4	2.2µM*
COc1ccc(CNC(=S)NCc2ccc(OC)cc2)cc1	13µM*	?	-7	-11	-8%[10 µM]
C=CCNC(=S)N/N=C/c1ccccc1OCCOc1ccccc1	2.5µM*	-3%	6	-1	5µM*
CCN(CC)S(=O)(=O)c1ccc(C(=O)Nc2nnc(CSC)o2)cc1	1.1µM*	7%	5	-2	4µM*
COc1cc(Cn2nnc3ccccc32)cc(Br)c1O	6%	2%	1	.	8%
Cc1cccc(OCCCCc2c(C)n[nH]c2C)c1C	14µM*	-1%	-2	1	?
COc1cc2c(cc1NC(=S)NC(=O)/C=C/c1ccc(OC)c(OC)c1)oc1ccccc12	-15%	-1%	-1	-14	-2%
COc1ccc(C(=O)NNC(=O)C2CCCO2)cc1 (stereo unspecified)	-4%	-5%	0	9	2%
Cc1scc(C(=O)N/N=C/c2ccc(OC(C)C)cc2)c1C	-14%	-5%	-1	-4	-23%
Cc1ccc2oc(=O)c3c4cc(O)c(O)c(C)c4oc3c2c1	?	21%	.	.	-16%
COC(=O)c1ccc(NC(=O)CSC2=NC(=O)C(c3ccccc3)C(=O)N2)cc1 (stereo unspecified)	-2%	-6%	-7	-4	-5%

Screens: PubChem BioAssay, National Center for Advancing Translational Sciences (NCATS)
